Data on five molecules can be found in PubChem BioAssay.

A short description of assay [1]: small molecules captured by biotinylated probe aFSTL3 – biochemical, small-molecule microarray, fluorescence 635/667, stem cell growth factor project, primary screen (AID 1064).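 Further: measures binding of the biotinylated anti-FSTL3 antibody to printed compounds.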 Conditions: higher = more signal.
A short description of assay [2]: binders from COS7 lysate, DM2A8 probe, primary screen, torsin A project, cell lysate, small-molecule microarray, fluorescence 635/667 (AID 1065). Conditions: higher = more signal, COS7 lysate expressing mutant human TOR1A.
Assay [3] in a line: small molecules captured by biotinylated probe aFGF2 – biochemical, small-molecule microarray, fluorescence 635/667, stem cell growth factor project, primary screen (AID 1067).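 Further: measures binding of biotinylated aFGF2 protein to printed compounds on slides; z-score merges feature fluorescence and signal-to-noise across triplicate slides.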 Conditions: higher = more signal.
The nature of assay [4]: small molecules captured by biotinylated probe aFGF10 – biochemical, small-molecule microarray, fluorescence 635/667, stem cell growth factor project, primary screen (AID 1071).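 Further: score merges 667 nm spot intensity and signal to noise from triplicate slides.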 As to conditions: higher = more signal.
Assay [5] has as its target Neurogenic locus notch homolog protein 2 (Homo sapiens) (UniProt Q04721). Kind of assay: small molecules binding Notch2 protein – biochemical, small-molecule microarray, 635 nm fluorescence, stem cell growth factors, primary screen (AID 1073). As to conditions: higher = more signal.
Assay [6] has as its target Pro-neuregulin-1, membrane-bound isoform (Homo sapiens) (UniProt Q02297). As to the kind of experiment: small molecules binding neuregulin-1 protein – biochemical, small-molecule microarray, fluorescence 635/667, psychiatric disease protein project, primary screen (AID 1075).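 Further: score combines 667 nm spot fluorescence with signal to noise.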 Conditions: NRG1 binding, 635 nm fluorescence, higher = more signal.
In assay [7] the test system is Neuregulin-1 EGF-like domain. Kind of assay: small molecules binding NRG1 EGF domain – biochemical, small-molecule microarray, 635 nm fluorescence, primary screen (AID 1081).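 Further: binding of the protein to compounds printed on small-molecule microarray slides.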 As to conditions: higher = more signal.
A short description of assay [8]: FRG1 expression reporter modulators in myotubes – cell-based, C2C12 myotubes, firefly/Renilla luciferase, luminescence, FRG1 inhibition for FSHD, primary screen (AID 1084). Conditions: FRG1 promoter luciferase, higher = more signal, called active from +8 up or from −8 down.
Assay [9] is described as follows: small molecules captured by biotinylated probe aFST – biochemical, small-molecule microarray, fluorescence 635/667, stem cell growth factor project, primary screen (AID 1086).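 Further: score merges 667 nm fluorescence with signal-to-noise of each printed compound spot.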 Conditions: higher = more signal.
Assay [10] can be described thus: binders of probe aHhip on microarray, primary screen, stem cell growth factor project, biochemical, small-molecule microarray, fluorescence 635/667 (AID 1087).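 Further: score merges spot fluorescence at 667nm with spot signal to noise ratio.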 As to conditions: higher = more signal.
For assay [11], the system named is PRMT1 (protein arginine N-methyltransferase 1). As to the kind of experiment: small molecules binding arginine methyltransferase PRMT1 – biochemical, small-molecule microarray, 635 nm fluorescence, primary screen (AID 1088).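 Further: binding of Prmt1 protein to compounds spotted on small-molecule microarray slides.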 As to conditions: higher = more signal.
Assay [12] can be described thus: growth effects on S. cerevisiae YJM789 – YJM789 clinical isolate, OD600, 24 h, basal, primary screen (AID 1089).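 Further: growth of clinical yeast isolate S. cerevisiae YJM 789 seeded 1000 cells per well; test concentration not given here.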 As to conditions: higher = more signal, called active from +8 up or from −8 down.
The nature of assay [13]: S. pombe growth modifiers, basal conditions – strain 972, OD600, 24 h, no modulator, primary screen (AID 1090).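 Further: basal condition with compound alone and no growth modifier present; test concentration not given here.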 As to conditions: S. pombe 972 growth, higher = more signal, called active from +8 up or from −8 down.
Assay [14] is described as follows: budding yeast growth modifiers under rapamycin – strain BY4716, OD600, 96 h, primary screen (AID 1091). Further: test concentration not given here. As to conditions: S. cerevisiae BY4716 + rapamycin, higher = more signal, called active from +8 up or from −8 down.
Assay [15] deals with Torsin-1A-interacting protein 2 (Homo sapiens) (UniProt Q8NFQ8). As to the kind of experiment: small molecules binding lysate-expressed LULL1 – cell lysate, human LULL1 lysate, 635/667 nm fluorescence, primary screen (AID 1092).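 Further: probe is lysate of COS7 cells overexpressing human LULL1; score merges per-feature 667 nm fluorescence with signal-to-noise.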 Conditions: small-molecule microarray, hLULL1 lysate binding, 635 nm fluorescence; higher = more signal.
Chain of Torsin-1A-interacting protein 2 (Homo sapiens) (Q8NFQ8 whole entry, looked up): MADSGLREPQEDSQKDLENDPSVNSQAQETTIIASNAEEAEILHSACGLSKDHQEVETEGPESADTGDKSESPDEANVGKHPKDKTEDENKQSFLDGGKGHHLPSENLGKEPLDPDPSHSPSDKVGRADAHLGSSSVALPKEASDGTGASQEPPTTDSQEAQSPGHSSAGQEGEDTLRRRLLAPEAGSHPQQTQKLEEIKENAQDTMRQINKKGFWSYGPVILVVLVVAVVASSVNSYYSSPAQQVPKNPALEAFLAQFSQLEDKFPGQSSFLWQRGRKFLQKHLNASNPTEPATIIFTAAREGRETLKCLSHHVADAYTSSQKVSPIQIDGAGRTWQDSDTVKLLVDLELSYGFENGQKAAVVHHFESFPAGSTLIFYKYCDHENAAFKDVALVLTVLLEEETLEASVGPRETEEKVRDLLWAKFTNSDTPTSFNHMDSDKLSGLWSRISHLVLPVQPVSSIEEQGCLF
The nature of assay [16]: optical density change of DRC41 E. coli – strain DRC41, OD650, 24 h, E. coli filamentation project, primary screen (AID 1093).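 Further: MC1000 strain lacking acrAB efflux and sulA so SOS filamentation is blocked; test concentration not given here.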 As to conditions: E. coli DRC41 growth, higher = more signal, called active from +8 up or from −8 down.
A short description of assay [17]: probe aLefty2 binding to arrayed compounds – biochemical, biotinylated probe, 635/667 nm fluorescence, primary screen (AID 1094).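 Further: score merges spot fluorescence near 667 nm with spot signal-to-noise ratio.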 As to conditions: small-molecule microarray, higher = more signal.
Assay [18] deals with Noggin (protein binding on small-molecule microarray). Kind of assay: small molecules binding Noggin protein – biochemical, 635/667 nm fluorescence, primary screen (AID 1095).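 Further: score merges 667 nm feature fluorescence with signal to noise over triplicate slides.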 As to conditions: 635 nm fluorescence, higher = more signal.
Assay [19] addresses Neurogenic locus notch homolog protein 3 (Homo sapiens) (UniProt Q9UM47). As to the kind of experiment: small molecules binding NOTCH3 protein – biochemical, 635/667 nm fluorescence, primary screen (AID 1096). Conditions: small-molecule microarray, 635 nm fluorescence, higher = more signal.
Assay [20] is described as follows: probe aEGFR binding to arrayed compounds – biochemical, biotinylated probe, 635/667 nm fluorescence, primary screen (AID 1097).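 Further: probe is a biotinylated anti-EGFR antibody binding compounds printed on slides; score combines fluorescence near 667 nm and signal to noise of each spot.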 Conditions: small-molecule microarray, higher = more signal.

Active and inactive are the calls of the source.

Chain of Neurogenic locus notch homolog protein 3 (Homo sapiens) (Q9UM47 whole entry, looked up): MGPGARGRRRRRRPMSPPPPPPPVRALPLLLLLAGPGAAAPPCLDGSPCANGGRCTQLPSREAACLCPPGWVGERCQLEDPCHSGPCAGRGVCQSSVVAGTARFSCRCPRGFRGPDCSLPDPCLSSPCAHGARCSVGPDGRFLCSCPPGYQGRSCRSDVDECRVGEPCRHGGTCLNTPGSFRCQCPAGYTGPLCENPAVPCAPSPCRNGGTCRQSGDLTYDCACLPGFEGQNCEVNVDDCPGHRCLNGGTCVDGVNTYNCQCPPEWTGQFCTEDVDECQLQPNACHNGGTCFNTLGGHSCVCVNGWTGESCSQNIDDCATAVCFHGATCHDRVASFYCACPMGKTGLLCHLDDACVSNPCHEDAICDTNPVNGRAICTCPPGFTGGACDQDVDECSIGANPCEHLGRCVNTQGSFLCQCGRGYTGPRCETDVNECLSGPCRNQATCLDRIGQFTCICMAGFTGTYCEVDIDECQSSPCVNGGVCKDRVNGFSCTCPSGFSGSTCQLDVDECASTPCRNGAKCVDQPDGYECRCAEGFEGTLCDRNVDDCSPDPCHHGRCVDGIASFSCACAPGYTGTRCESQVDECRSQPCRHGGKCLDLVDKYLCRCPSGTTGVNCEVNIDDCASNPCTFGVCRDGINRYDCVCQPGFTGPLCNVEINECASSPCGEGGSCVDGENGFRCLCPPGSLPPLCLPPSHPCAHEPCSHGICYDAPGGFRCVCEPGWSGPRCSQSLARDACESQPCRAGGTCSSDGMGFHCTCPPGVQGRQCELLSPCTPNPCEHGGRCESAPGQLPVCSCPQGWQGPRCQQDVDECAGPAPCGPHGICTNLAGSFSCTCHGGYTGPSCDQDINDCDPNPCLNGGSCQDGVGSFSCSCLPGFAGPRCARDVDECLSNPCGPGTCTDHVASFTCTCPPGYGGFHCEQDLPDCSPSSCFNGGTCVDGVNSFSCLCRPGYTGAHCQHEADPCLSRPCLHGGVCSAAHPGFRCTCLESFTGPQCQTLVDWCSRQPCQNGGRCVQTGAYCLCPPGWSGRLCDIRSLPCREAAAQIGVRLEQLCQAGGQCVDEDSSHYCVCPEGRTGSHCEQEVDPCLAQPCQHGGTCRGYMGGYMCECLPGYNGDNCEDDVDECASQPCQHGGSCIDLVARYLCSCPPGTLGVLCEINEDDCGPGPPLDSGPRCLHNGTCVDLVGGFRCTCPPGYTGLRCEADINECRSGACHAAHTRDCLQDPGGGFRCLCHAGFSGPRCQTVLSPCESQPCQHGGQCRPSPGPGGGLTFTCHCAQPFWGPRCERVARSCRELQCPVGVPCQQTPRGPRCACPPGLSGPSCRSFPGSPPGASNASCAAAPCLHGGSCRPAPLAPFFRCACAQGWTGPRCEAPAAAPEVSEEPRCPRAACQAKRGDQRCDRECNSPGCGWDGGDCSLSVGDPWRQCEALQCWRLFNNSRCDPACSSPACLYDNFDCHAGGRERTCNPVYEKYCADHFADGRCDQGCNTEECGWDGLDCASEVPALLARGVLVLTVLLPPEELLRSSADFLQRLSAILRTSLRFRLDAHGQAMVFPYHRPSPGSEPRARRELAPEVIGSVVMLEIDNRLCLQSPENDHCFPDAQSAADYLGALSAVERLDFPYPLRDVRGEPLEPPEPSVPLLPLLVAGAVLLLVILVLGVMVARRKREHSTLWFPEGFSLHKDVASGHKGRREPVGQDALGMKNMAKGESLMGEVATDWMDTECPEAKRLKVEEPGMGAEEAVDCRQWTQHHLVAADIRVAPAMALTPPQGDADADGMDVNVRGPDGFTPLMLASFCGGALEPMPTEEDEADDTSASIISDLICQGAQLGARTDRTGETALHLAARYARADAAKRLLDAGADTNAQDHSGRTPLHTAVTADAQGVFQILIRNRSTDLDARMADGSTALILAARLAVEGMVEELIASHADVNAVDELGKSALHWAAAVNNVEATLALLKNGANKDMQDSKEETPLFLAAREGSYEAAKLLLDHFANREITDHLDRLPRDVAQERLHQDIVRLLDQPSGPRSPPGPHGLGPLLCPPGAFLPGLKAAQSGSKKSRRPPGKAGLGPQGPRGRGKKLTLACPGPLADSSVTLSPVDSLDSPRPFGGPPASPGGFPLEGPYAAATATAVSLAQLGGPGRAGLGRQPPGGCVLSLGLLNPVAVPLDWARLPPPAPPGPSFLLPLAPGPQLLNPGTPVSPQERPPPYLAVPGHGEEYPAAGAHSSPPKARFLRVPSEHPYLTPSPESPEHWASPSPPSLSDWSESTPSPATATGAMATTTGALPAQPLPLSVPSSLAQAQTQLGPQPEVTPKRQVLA
Chain of Pro-neuregulin-1, membrane-bound isoform (Homo sapiens) (Q02297 whole entry, looked up, the tested form may be a part, canonical isoform): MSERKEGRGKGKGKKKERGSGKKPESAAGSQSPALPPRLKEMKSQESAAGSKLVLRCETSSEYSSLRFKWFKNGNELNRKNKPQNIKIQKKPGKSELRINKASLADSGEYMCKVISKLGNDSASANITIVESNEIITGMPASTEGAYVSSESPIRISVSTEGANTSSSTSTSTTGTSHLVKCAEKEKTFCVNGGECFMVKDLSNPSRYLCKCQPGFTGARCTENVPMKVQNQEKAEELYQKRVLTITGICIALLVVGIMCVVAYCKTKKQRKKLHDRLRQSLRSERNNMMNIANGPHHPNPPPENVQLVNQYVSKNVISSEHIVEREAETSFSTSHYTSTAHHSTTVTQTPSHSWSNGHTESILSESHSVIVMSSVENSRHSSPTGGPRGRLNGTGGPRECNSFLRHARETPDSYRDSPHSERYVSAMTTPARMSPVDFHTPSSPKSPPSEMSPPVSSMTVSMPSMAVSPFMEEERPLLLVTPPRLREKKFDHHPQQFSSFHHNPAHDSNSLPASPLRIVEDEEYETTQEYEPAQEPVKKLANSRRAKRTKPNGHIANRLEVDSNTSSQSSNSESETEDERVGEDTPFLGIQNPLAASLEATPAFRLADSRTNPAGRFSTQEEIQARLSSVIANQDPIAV

As for `C[N+](C)(C)CCCCNC(=O)[C@@H]1C[C@@H]2C(=O)N[C@@H](Cc3ccccc3)C(=O)N2[C@@H]1c1cccc(OCCO)c1`, the composite z-score in assay [1] is 0.241; in assay [2] it was -0.108; in assay [3], -0.147; in assay [4], 0.394; in assay [5] it was -0.39; in assay [6], 1.01. For the same molecule, the composite z-score was 1.14 in [7]; -0.253 in assay [9]; -0.195 in assay [10]; 0.402 in assay [11]; 1.42 in assay [15]; -0.0333 in assay [17]. For the same molecule, the figures for the composite z-score in [18], in assay [19] and in assay [20] were 0.692, -0.0417 and -0.169, respectively. Further, the z-score is 1.51 (inactive) in assay [8]; 0.534 (inactive) in assay [12]; -0.642 (inactive) in assay [13]; -1.14 (inactive) in assay [14]; 1.07 (inactive) in assay [16].

For `COC(=O)[C@@]1(Cc2ccc(F)cc2)[C@H]2c3cc(C(=O)N4CCCC4)n(Cc4ccc(S(C)(=O)=O)cc4)c3C[C@H]2CN1C(=O)c1ccccc1`, the composite z-score in assay [1] was 0.635; in [2], -0.266; in assay [3], 0.29; in assay [4] it was 0.983; in assay [5], 1.55; in assay [6] it was 1.88. Also, the composite z-score in assay [7] was 0.859; in [9] it was 2.09; in assay [10] it was -0.0169; in [11], -0.0384; in assay [15] it was 3.29; in [17], 0.267. Further, the composite z-score in assay [18] was -0.771; in [19], 1.02; in assay [20] it was 0.123. The z-score in assay [8] was -0.205 (inactive); in [12] it was -0.13 (inactive); in assay [13] it was 0.365 (inactive); in assay [14], 1.48 (inactive); in assay [16] it was -1.02 (inactive).

On to `CN(C)C(=O)[C@@]1(CCS(=O)(=O)c2ccccc2)COC(c2ccc(OCCCO)cc2)=N1`, for which the composite z-score in assay [1] is 0.578; in assay [2] it was -0.149; in [3], 0.127; in [4], 0.568; in assay [5], 0.331; in assay [6], 1.8. Also, the composite z-score in assay [7] was 1.36; in [9] it was 0.47; in [10], -0.141; in assay [11], 0.494; in assay [15] it was 3.63; in assay [17], -0.0258. Further, the composite z-score is -0.252 in assay [18], -0.136 in [19] and 0.36 in assay [20]. For the same molecule, the z-score in [8] was -2.05 (inactive); in assay [12], -0.126 (inactive); in [13], 1.45 (inactive); in assay [14], 0.546 (inactive); in [16], 0.199 (inactive).

As to `O=C1C2C=CC(C(O)Cc3ccccc3)N(n3cnnc3)C2C(=O)N1Cc1ccccc1` (stereo not given), the composite z-score is 0.442 in assay [1]; -0.0532 in assay [2]; 0.038 in assay [3]; 0.426 in [4]; 1.43 in assay [5]; 0.489 in assay [6]. For the same molecule, the composite z-score is 0.984 in assay [7]; 0.307 in assay [9]; -0.186 in [10]; 0.411 in [11]; 2.93 in [15]; 0.0906 in assay [17]. The composite z-score was -0.785 in [18], 0.153 in assay [19] and -0.0592 in assay [20]. In addition, the z-score in assay [8] is 0.793 (inactive); in [12] it was -0.112 (inactive); in [13], 0.116 (inactive); in assay [14], 0.343 (inactive); in assay [16], -1.25 (inactive).

In the case of `COc1ccc(C#Cc2ccc3c(c2)[C@]2(C(=O)N3)[C@H](C(=O)NC[C@H](O)c3ccccc3)[C@H]3C(=O)O[C@H](c4ccccc4)[C@H](c4ccccc4)N3[C@@H]2c2ccc(O)cc2)cc1`, the composite z-score in assay [1] was -0.384; in assay [2], 0.736; in assay [3], -0.0824; in assay [4], 0.857; in [5], 1.2; in assay [6] it was 1.52. The composite z-score is 1.34 in [7]; 0.243 in assay [9]; -0.201 in assay [10]; 1.55 in [11]; 2.98 in assay [15]; 0.0078 in assay [17]. Besides, the figures for the composite z-score in assay [18], in [19] and in assay [20] were 0.904, 0.729 and 0.0996, respectively. The z-score in [8] is 0.254 (inactive); in assay [12], 2.26 (inactive); in [13], 0.984 (inactive); in assay [14] it was 2.2 (inactive); in assay [16], -0.0198 (inactive).
